Experimental data: PubChem BioAssay (NCATS)
“And” between values parts separate entries of the source, which are not always exact repeats. Identical values can stand only once. Records with an inconclusive call do not appear. The source made the active and inactive calls. Calls come from the whole dose curve; as a rule, active = well fitted activation curve with a large enough effect; inconclusive = small, poorly fitted or top-dose-only effect; inactive = no such curve, though single readings can be large or run the other way.

The compounds below were run against Cellular tumor antigen p53 (Homo sapiens) (UniProt P04637) (assay: Primary qHTS for small molecule compounds that upregulate eGFP-tagged delta133p53alpha (in N-terminal) cells. (AID 2060322; note: nearly all actives have a fitted effect of over 75% in size;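 for activation: cells pre-induced with doxycycline then dosed without doxycycline; series mostly up to about 56 µM; 0% = DMSO vehicle and 100% = reference activator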)). Conditions: NCI-H358 eGFP-delta133p53alpha fluorescence, 24 h; activation: stronger effect = higher value.
Method in brief: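 NCI-H358 cells pre-induced 24 h with 10 ng/ml doxycycline for eGFP-delta133p53alpha, plated dox-free and exposed 24 h at 37C to titrated compounds. Fixed, Hoechst-stained; gated GFP peak intensity by laser scanning cytometry, normalized to DMSO (0%) and 57.5 uM 5-azacytidine (100%).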
Potency is the fitted concentration of half-maximal effect.

Cellular tumor antigen p53 (Homo sapiens), sequence (P04637 whole entry, looked up): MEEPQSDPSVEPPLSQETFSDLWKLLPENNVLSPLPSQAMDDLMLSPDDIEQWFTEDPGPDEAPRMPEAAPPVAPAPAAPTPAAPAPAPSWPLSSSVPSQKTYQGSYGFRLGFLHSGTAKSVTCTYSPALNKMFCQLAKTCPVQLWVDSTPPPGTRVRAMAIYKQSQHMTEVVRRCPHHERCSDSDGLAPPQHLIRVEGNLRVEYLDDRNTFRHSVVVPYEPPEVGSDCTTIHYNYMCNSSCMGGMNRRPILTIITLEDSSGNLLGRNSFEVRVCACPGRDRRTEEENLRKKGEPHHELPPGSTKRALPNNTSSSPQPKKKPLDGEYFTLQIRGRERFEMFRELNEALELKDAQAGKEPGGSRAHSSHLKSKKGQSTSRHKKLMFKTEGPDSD

SMILES | activation | Potency
NC(=O)c1cccc(-c2cc(OC(=O)NC3CCCCC3)ccc2O)c1 | 7% (inactive) | –
CC(=O)N(O)CCCCCN1C(=O)CCC1=O | -6.25% (inactive) | –
O=C1C(c2c(O)[nH]c3ccccc23)=Nc2ccccc21 | -10.6% (inactive) and 17.7% (inactive) | –
CNC(=O)c1cc(Oc2ccc(NC(=O)c3cccc(C(F)(F)F)c3)cc2)ccn1 | 8.04% (inactive) | –
O=C1Nc2ccccc2-c2nc3ccccc3c(=O)n2-c2c(O)cccc21 | 23.2% (inactive) | –
NC1(c2ccc(NC(=O)c3ccnc(-c4cc(C(=O)O)ccn4)c3)cc2)CC1 | 15.7% (inactive) | –
CC(C(=O)O)c1ccc2c(c1)CC(=O)c1ccccc1S2 (configuration not stated) | 0.619% (inactive) and -1.69% (inactive) and -1.43% (inactive) | –
COc1cc(/C=C/C(=O)O[C@H]2[C@H](OC(=O)/C=C/c3cc(OC)c(O)c(OC)c3)O[C@H](CO[C@@H]3O[C@H](CO)[C@@H](O)[C@H](O)[C@H]3O)[C@@H](O)[C@@H]2O)ccc1O | -3.57% (inactive) | –
CN1CCN(C2=Nc3ccccc3Nc3ccc(O)cc32)CC1 | 1.91% (inactive) | –
CNC(=O)Nc1ccc(OC)c(NC(=O)NC(=O)c2cc(F)c(F)cc2Cl)c1 | -5.67% (inactive) | –
C/C(=N\N=C(N)N)c1cc(NC(=O)CCCCCCCCC(=O)Nc2cc(/C(C)=N/N=C(N)N)cc(/C(C)=N/N=C(N)N)c2)cc(/C(C)=N/N=C(N)N)c1 | – | 26.9 µM (active)
CCOc1ccc2ccccc2c1C(=O)N[C@@H]1C(=O)N2[C@@H]1SC(C)(C)[C@@H]2C(=O)O | 5.08% (inactive) and -4.77% (inactive) | –
